Results filed as inconclusive are left out. The source made the active and inactive calls. Calls follow the shape of the dose curve; as a rule, active = well fitted curve in the direction sought with a large enough effect; inconclusive = small, poorly fitted or top-dose-only effect, or another doubt; inactive = no such curve, though single readings can be large; an effect the other way counts as inactive or inconclusive.
How the values were obtained:
CRL-7250 = normal cell line; experiment: Cytotoxic Profiling of Annotated Libraries Using Quantitative High-Throughput Screening (AID 1296008); conditions: Five cell lines viability, CellTiter-Glo ATP luminescence, 48-72 h; max response: hits give low values; also: nearly all actives have a fitted effect of over 60% in size; as to max response: % is scaled to controls: 0 for no effect and ±100 for the full control effect
Summary of the method: (§1)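 Cytotoxicity was measured as CellTiter-Glo ATP luminescence, read after 10 min at room temperature. Compound treatment of the cells lasted 48 or 72 hr at 37 degrees Celsius in a qHTS format.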

HaCat [1] = experiment: as above; conditions: Five cell lines viability, CellTiter-Glo ATP luminescence, 48-72 h; max response: hits give low values
Summary of the method: as §1

KB-3-1 = experiment: as above; conditions: Five cell lines viability, CellTiter-Glo ATP luminescence, 48-72 h; max response: hits give low values
Summary of the method: as §1

NIH3T3 = experiment: as above; conditions: Five cell lines viability, CellTiter-Glo ATP luminescence, 48-72 h; max response: hits give low values
Summary of the method: as §1

HACAT [2] = experiment: qHTS assay to identify novel small-molecules to repurpose for Merkel cell carcinoma treatment (AID 1296009); conditions: MCC and control cell lines, CellTiter-Glo viability, 72 h; at 44.8 µM (top of the series) unless noted; also: nearly all actives have a fitted effect of over 60% in size
Summary of the method: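 After compound transfer in DMSO, plates were kept 72 hr at 37 degree celsius. Luminescent ATP signal from CellTiter-Glo served as viability measure, normalized against DMSO and no-cell controls.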

C33A = experiment: Primary qHTS to identify gynecologic anti-cancer compounds using libraries of approved drugs and bioactive compounds (AID 1345084); conditions: Gynecologic cancer cell panel viability, ATPlite luminescence, 48 h; series mostly up to 57.5 µM; also: % is scaled to controls: 0 for no effect and ±100 for the full control effect; nearly all actives have a fitted effect of over 55% in size
Summary of the method: (§2)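 Cells, 1,000 per well, were allowed to settle for 16 h at 37 C before compound addition. Five concentrations were tested for 48 h, and viability was read by ATPlite luminescence after 15 min at room temperature.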

CAOV3 = experiment: as above; conditions: Gynecologic cancer cell panel viability, ATPlite luminescence, 48 h; series mostly up to 57.5 µM
Summary of the method: as §2

CASKI = experiment: as above; conditions: Gynecologic cancer cell panel viability, ATPlite luminescence, 48 h; series mostly up to 57.5 µM
Summary of the method: as §2

Es-2 = experiment: as above; conditions: Gynecologic cancer cell panel viability, ATPlite luminescence, 48 h; series mostly up to 57.5 µM
Summary of the method: as §2

HeLa = experiment: as above; conditions: Gynecologic cancer cell panel viability, ATPlite luminescence, 48 h; series mostly up to 57.5 µM
Summary of the method: as §2

Hek293T = experiment: as above; conditions: Gynecologic cancer cell panel viability, ATPlite luminescence, 48 h, control line for the selectivity index; series mostly up to 57.5 µM
Summary of the method: as §2

JEG-3 = experiment: as above; conditions: Gynecologic cancer cell panel viability, ATPlite luminescence, 48 h; series mostly up to 57.5 µM
Summary of the method: as §2

OV90 = experiment: as above; conditions: Gynecologic cancer cell panel viability, ATPlite luminescence, 48 h; series mostly up to 57.5 µM
Summary of the method: as §2

PA-1 = experiment: as above; conditions: Gynecologic cancer cell panel viability, ATPlite luminescence, 48 h; series mostly up to 57.5 µM
Summary of the method: as §2

CC(=O)O[C@]1(C(C)=O)CC[C@H]2[C@@H]3CCC4=CC(=O)CCC4=C3[C@@H](c3ccc(N(C)C)cc3)C[C@@]21C
inactive: outcome (CRL-7250) | outcome (HaCat [1]) | max response (KB-3-1) -14.7% | max response (NIH3T3) -1.52% | outcome (HACAT [2]) | Potency (C33A) | Potency (CAOV3) | Potency (CASKI) | Potency (Es-2) | Potency (HeLa) | Potency (Hek293T) | Potency (JEG-3) | Potency (OV90) | Potency (PA-1)

Cc1nc(C(=O)N2CCC[C@H]2Cc2nnc(-c3ccccc3)o2)c(-c2ccccc2F)s1
inactive: outcome (CRL-7250) | outcome (HaCat [1]) | outcome (KB-3-1) | max response (NIH3T3) 4.09% | outcome (HACAT [2]) | Potency (C33A) | Potency (CAOV3) | Potency (CASKI) | Potency (Es-2) | Potency (HeLa) | Potency (Hek293T) | Potency (JEG-3) | Potency (OV90) | Potency (PA-1)

CC/C=C\CC1C(=O)C=CC1(CCCCC1CCC(=O)O1)OC(C)=O (stereo unspecified)
inactive: outcome (CRL-7250) | outcome (HaCat [1]) | max response (KB-3-1) 4.62% | max response (NIH3T3) 4.76% | outcome (HACAT [2]) | Potency (C33A) | Potency (CAOV3) | Potency (CASKI) | Potency (Es-2) | Potency (HeLa) | Potency (Hek293T) | Potency (JEG-3) | Potency (OV90) | Potency (PA-1)

C[C@@H](NC(=O)C(=O)c1c[nH]c2ccc([N+](=O)[O-])cc12)c1ccccc1
inactive: outcome (CRL-7250) | outcome (HaCat [1]) | max response (KB-3-1) -11% | max response (NIH3T3) 3.7% | outcome (HACAT [2]) | Potency (C33A) | Potency (CAOV3) | Potency (CASKI) | Potency (Es-2) | Potency (HeLa) | Potency (Hek293T) | Potency (JEG-3) | Potency (OV90) | Potency (PA-1)

COc1cc(C2OC(c3ccc(OC)c(OC)c3)C(C)C2C)ccc1O (stereo unspecified)
inactive: max response (CRL-7250) -1.49% | outcome (HaCat [1]) | max response (KB-3-1) -5.2% | max response (NIH3T3) -6.22% | outcome (HACAT [2]) | Potency (C33A) | Potency (CAOV3) | Potency (CASKI) | Potency (Es-2) | Potency (HeLa) | Potency (Hek293T) | Potency (JEG-3) | Potency (OV90) | Potency (PA-1)

CC1OC2OC(=O)C3(C)CC4C5(CO5)C5=CC(=O)OC(C)(C)C5=CC(=O)C4(C)C(C1=O)C23 (stereo unspecified)
inactive: max response (CRL-7250) -8.36% | outcome (HaCat [1]) | outcome (KB-3-1) | max response (NIH3T3) 1.81% | outcome (HACAT [2]) inactive [at 17.4 µM] | Potency (C33A) | Potency (CAOV3) | Potency (CASKI) | Potency (Es-2) | Potency (HeLa) | Potency (Hek293T) | Potency (JEG-3) | Potency (OV90) | Potency (PA-1)

C/C=C(/C=C(C)/C=C/C=C/C=C(\C)C(=O)C12OC1C(O)(CCO)NC2=O)C(=O)OC (stereo unspecified)
inactive: max response (CRL-7250) -6.59% | outcome (HaCat [1]) | outcome (KB-3-1) | max response (NIH3T3) -1.05% | outcome (HACAT [2]) inactive [at 17.4 µM] | Potency (C33A) | Potency (CAOV3) | Potency (CASKI) | Potency (Es-2) | Potency (HeLa) | Potency (Hek293T) | Potency (JEG-3) | Potency (OV90) | Potency (PA-1)

C=C1CC[C@@H](O)[C@]2(C)CC[C@H]3C(=C)C(=O)O[C@@H]3[C@@H]12
inactive: max response (CRL-7250) -3.82% | outcome (HaCat [1]) | outcome (KB-3-1) | max response (NIH3T3) -16.6% | outcome (HACAT [2]) | Potency (C33A) | Potency (CAOV3) | Potency (CASKI) | Potency (Es-2) | Potency (HeLa) | Potency (Hek293T) | Potency (JEG-3) | Potency (OV90) | Potency (PA-1)

O=[N+]([O-])c1ccc(Oc2ccc3c(c2)CCC(c2ccccc2)O3)nc1 (stereo unspecified)
inactive: outcome (CRL-7250) | outcome (HaCat [1]) | max response (KB-3-1) -24.2% | max response (NIH3T3) -17% | outcome (HACAT [2]) | Potency (C33A) | Potency (CAOV3) | Potency (CASKI) | Potency (Es-2) | Potency (HeLa) | Potency (Hek293T) | Potency (JEG-3) | Potency (OV90) | Potency (PA-1)

COc1ccc(NC(=O)c2ccc(-c3ccc(C(=N)N)cc3C)cc2)cc1N1CCN(C)CC1
inactive: max response (CRL-7250) 4.07% | outcome (HaCat [1]) | max response (KB-3-1) -9.57% | max response (NIH3T3) 2.92% | outcome (HACAT [2]) | Potency (C33A) | Potency (CAOV3) | Potency (CASKI) | Potency (Es-2) | Potency (HeLa) | Potency (Hek293T) | Potency (JEG-3) | Potency (OV90) | Potency (PA-1)

COC1=CC(=O)C=C(C)C12Oc1c(Cl)c(OC)cc(OC)c1C2=O (stereo unspecified)
inactive: max response (CRL-7250) 0.695% | outcome (HaCat [1]) | outcome (KB-3-1) | max response (NIH3T3) -3.2% | outcome (HACAT [2]) | Potency (C33A) | Potency (CAOV3) | Potency (CASKI) | Potency (Es-2) | Potency (HeLa) | Potency (Hek293T) | Potency (JEG-3) | Potency (OV90) | Potency (PA-1)

CN1CC[C@@H](c2c(O)cc(O)c3c(=O)cc(-c4ccc(C(F)(F)F)cc4Cl)oc23)[C@@H]1CO
inactive: outcome (CRL-7250) | outcome (HaCat [1]) | max response (KB-3-1) 5.55% | max response (NIH3T3) -4.65% | outcome (HACAT [2]) | Potency (C33A) | Potency (CAOV3) | Potency (CASKI) | Potency (Es-2) | Potency (HeLa) | Potency (Hek293T) | Potency (JEG-3) | Potency (OV90) | Potency (PA-1)

CC(C)(C)NC(=O)[C@H]1CC[C@H]2[C@@H]3CC[C@H]4NC(=O)CC[C@]4(C)[C@H]3CC[C@]12C
inactive: max response (CRL-7250) -10.4% | outcome (HaCat [1]) | max response (KB-3-1) -6.73% | max response (NIH3T3) -8.88% | outcome (HACAT [2]) | Potency (C33A) | Potency (CAOV3) | Potency (CASKI) | Potency (Es-2) | Potency (HeLa) | Potency (Hek293T) | Potency (JEG-3) | Potency (OV90) | Potency (PA-1)

CC(=O)O[C@@H]1CC2C(C)(C)C(=O)C=C[C@]2(C)C2CC[C@@]3(C)[C@H](c4ccoc4)OC(=O)[C@H]4O[C@]43[C@@]21C (stereo partly specified)
inactive: outcome (CRL-7250) | outcome (HaCat [1]) | outcome (KB-3-1) | max response (NIH3T3) -4.81% | outcome (HACAT [2]) inactive [at 17.4 µM] | Potency (C33A) | Potency (CAOV3) | Potency (CASKI) | Potency (Es-2) | Potency (HeLa) | Potency (Hek293T) | Potency (JEG-3) | Potency (OV90) | Potency (PA-1)
